Reference: article PMC12136788
In all, about 24,000 sequences were measured (“enrichment r”: median about 0.99, highest 2% from about 3.7 on). The sample holds the highest values, similar sequences and a random draw of the others, so the mix is not that of the screen.

T1: UNK ZnF1-3 (human, UniProt Q9C0B0 31-174)
T1 sequence: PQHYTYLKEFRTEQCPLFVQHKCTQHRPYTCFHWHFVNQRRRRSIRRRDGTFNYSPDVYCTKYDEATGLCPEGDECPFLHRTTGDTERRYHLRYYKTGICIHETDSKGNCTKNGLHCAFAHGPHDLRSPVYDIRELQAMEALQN

B1: chr16:94664741:94664742:+_ENSMUSG00000040785_ENSMUST00000117648|mus_hu|mus_mus_mus_hu_False|8_68 (ssRNA)
RNA: GGGAGUUCUACAGUCCGACGAUCUGGUACUGAUCUUGGUAGCUGAUAUUCAGGAGAAAGGCUGGCCAAAGGUGUGUAUAUGCUGGUGUACUGGGGCAAACCUGGUAACACGUUUAUGUAUGCUGGCCGCUGGGUGAUGAUAUCCAACAGAGGAUUGAGCAUCA
B2: chrX:53596632:53596633:-_ENSG00000086758_ENST00000262854|hu_mus|FALSE|FALSE (ssRNA)
RNA: GGGAGUUCUACAGUCCGACGAUCGGCGUGCUUCUCUGUACUCUCAGCCAUAGCAAGCGCCCGUCCCAGGGCUGCUUUCACUUCAUUCACUAGGGCCACUUGAGCAUCUGUGCCACUCCCCGCAGCAGCCAGACUUGCAAGGAACAACAGAGGAUUGAGCAUCA
B3: chr12:39756943:39756944:-_ENSG00000139116_ENST00000544797|hu_mus|hu_hu_hu_mus_False|18_98 (ssRNA)
RNA: GGGAGUUCUACAGUCCGACGAUCGGUUUGGCUGUUACCCCCGAGGGAAUCCUGCAAGAGUCUUGUCAGCUUAGAGUCUCUGUAAGGGACAUGGGUGGCUCUCUUGCUCUUGUCCCCCAAGGCACUUAUUACAUUCCCAAGAGCCAACAGAGGAUUGAGCAUCA
B4: chr12:96663167:96663168:+_ENSG00000111145_ENST00000228741|hu_mus|FALSE|FALSE (ssRNA)
RNA: GGGAGUUCUACAGUCCGACGAUCUCUGGGUCCACAGGAGAAUCAUGGUAGUUGGAAGAAAAGGAAUCAACAGGCAGACUUACAGUCAUGGGAACAUUUCCAACCAGCGUUUAUAGUUUAAAGGUCGACAGAAGGUCAUCUUGUCAACAGAGGAUUGAGCAUCA
B5: chr7:75932113:75932114:+_ENSG00000106211_ENST00000248553|hu_hu|hu_hu_hu_mus_False|8_48 (ssRNA)
RNA: GGGAGUUCUACAGUCCGACGAUCCUGCGACCACUCAUCGGGCAACCGGGGCACCCCGAAAGCUUGAUCGAAGAGGCGGCUGUGUGCGUACCAGUCGUCCCGGAAUGGUUCCCAGCUCGGGCUCCGCAGCGAGAAGGAGGGCACCAACAGAGGAUUGAGCAUCA
B6: 19974894_19982776_1293_CDS_ENSMUSG00000002428_ENSMUST00000002502|mouse|control|control (ssRNA)
RNA: GGGAGUUCUACAGUCCGACGAUCAAUGUACUGUACAGAAAUUUUUCUUCUCUUAGGGCAGACGCUAGACAGCUGCGACAGAGUACAGCUACUCUUCUCCGGAGUUCCUGAAAUACUGGGUUCUUCACCACACGUGGAUGACUCCAACAGAGGAUUGAGCAUCA

target: T1, UNK ZnF1-3; assay: nsRBNS (natural sequence RNA bind-n-seq); RBNS binding buffer (assumed for nsRBNS): 25 mM Tris pH 7.5, 150 mM KCl, 3 mM MgCl2, 0.01% Triton X-100, 500 ug/ml BSA, 20 U/ml SUPERase-In, 4 C; UNK is unkempt and MSI1 is Musashi-1; names of the RNAs are library labels; protein concentration not given here; high values mean tight binding

Binder | binding signal [enrichment R]
B1 | 1.06
B2 | 1.52
B3 | 0.694
B4 | 1.6
B5 | 1.04
B6 | 0.756
